According to the supplement of paper PMC12632987:
In all, about 1,800 sequences were measured (“median log2 fold change of GCK-ALFA target abundance (FLAG IP / Myc IP barcode read proportion)”: median about 0.14, lowest 2% from about -0.84 on). Only a selection was taken, and the lowest values are over-represented in it overall.

T1: TRAF2, Q12933
T1 chain: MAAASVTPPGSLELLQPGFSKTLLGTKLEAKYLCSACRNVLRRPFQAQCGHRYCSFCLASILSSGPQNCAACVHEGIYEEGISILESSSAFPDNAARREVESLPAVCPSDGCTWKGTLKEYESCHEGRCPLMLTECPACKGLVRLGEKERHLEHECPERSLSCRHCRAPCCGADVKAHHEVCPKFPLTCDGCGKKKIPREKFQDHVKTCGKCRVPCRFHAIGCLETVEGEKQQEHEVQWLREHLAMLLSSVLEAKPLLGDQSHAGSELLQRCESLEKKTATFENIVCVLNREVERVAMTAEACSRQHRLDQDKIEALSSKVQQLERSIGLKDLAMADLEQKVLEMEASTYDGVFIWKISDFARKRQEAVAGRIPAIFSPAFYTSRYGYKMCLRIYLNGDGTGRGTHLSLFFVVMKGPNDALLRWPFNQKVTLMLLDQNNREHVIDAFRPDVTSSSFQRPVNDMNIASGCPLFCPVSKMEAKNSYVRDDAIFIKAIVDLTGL

B1: traf2_out_14_149_1260 (protein)
chain: SATEERRRALREALELFERAAELLAAAIAAGSNDLDVEELRRLLEEAREILSKQGFVLGSLLAIEELLEEAEELTEEDLRRLLELAERAAESLEVLAEML
B2: traf2_out_17_178_1741 (protein)
chain: SKEEILKEISKLADEMIDVSREAAEKLTELAEKEGILTPELRERLDLVARTSNLYAFEEVANELIELSKNKEEIQKLLDETTKKLRELRKKIQEAVEKLK
B3: traf2_out_13_95_1214 (protein)
chain: SAEANAELREVAREYTDRAEAVIDALAAALAPDPEVQPDMDAIRAAFRRNGVRQAIALIRAAAARHPEHKADFDAAAAELEAIRREAGRRFAEILKRDEE
B4: traf2_out_9_108_2593 (protein)
chain: MTKEEILEEKFKKVEELVKEFIEEVDLTEEQKEELEEAIKNAKELYEKGLKETAIILLAIDLARVASKVGEEAVKELLEKLKKIDERAYSAAERMVKLLK
B5: traf2_out_17_162_1623 (protein)
chain: SPEEEELKRYEEELKELEKEKKELEKKAEKIDELSKEELTDLLVEASEARRRARELAERIERKREELNDPRLEELLKRAEEIAEEFQRIANKFYKKLEEK
B6: traf2_out_1_33_1031 (protein)
chain: SAEIERKSMALLRRTTGEMYRLLRETEEKMEKLLEEGKPAEEIEKLAEETRKKIKEIADKAIAELKALGDDLTADILESEKTDILKRLDEIKKEILAKLK
B7: traf2_out_20_38_2038 (protein)
chain: SEEEEEEERLERLVEVANAALDRYEARIAALQAEGKSVAEIAEWAKEEIRRILGEAGLEEEAEELIAQVRTVENRPDALRLIARILARAEALAYQKELQK
B8: traf2_out_11_131_661 (protein)
chain: MDAVAMAKSVAARVDERLALAKTLSPEERTRLARQALDSIEALAEYLTSHVSEMSKEDVEEAVKILRASAKKVLAADPSVAEDVKEVEKALKKLLEAAKA
B9: traf2_out_20_38_2029 (protein)
chain: SEEEEEERRLEELIKVANDSYDKYTKKFEKLVAEGKTVEEIAELAKKEVKEKLTAAGLEEEAKELIEDIDRALSSPNALRLIVRILARADALVHQKKINE
B10: traf2_out_3_89_2291 (protein)
chain: SMEKEKKIKEAKERAERYVKGFEKNARRVAKEMLEEGHSLETLRGVLEAARTAIVETFGETLKEEGIDKETRDKILEELKKKLDEIVEEVVEEAKKRREE
B11: traf2_out_11_169_862 (protein)
chain: KEEEFNRKLIDFALEVEDEAKKKLKEFALKLAKEAGLDVAEVEAIFEKHKNSSLSAIASALIEYFRSKGKEEEAEKILKKHDELKEEINKKVSEKIKELK
B12: traf2_out_16_177_1458 (protein)
chain: ELDRVMDRLVILSLIRRAALEIVRSNSPEAERYLAEARAEAEAAGDEEGLARIARIEELAAQNTPEARAELRALAAEAQREAQRLANEAERLIRERAAAE
B13: traf2_out_20_38_2035 (protein)
chain: SEEEEEEEKLEEIIEVANEAYDEYMAWIAERKAAGKTVEEIAEEAKEEVKELLSKVGLEEEAEILIEDIDRALSSPDAERLIARTLARAVALVKQKELNK
B14: traf2_out_20_38_2034 (protein)
chain: SMEEEEEEKLEEIIEVANEALDKYEAEIAKWKAEGKTVEEIAEEAKKKVKELLSKVGLEEEAKILIEEIDLALSSPDAERLIARTLARAEALVKQKELNE
B15: traf2_out_1_71_1752 (protein)
chain: SPEAEKAEKALEDMAKSIAEGMKTEEALERYLEAFRNHIKRVKALAKANKDDEAVKAGSIADLNLEAELLEKIAKYVDEESKKKLEELAKEAKKAAEEIK
B16: traf2_out_13_95_1034 (protein)
chain: SRELAEKIMEIADEAEEKILKLLEEKSKELADDPEMVKVLEEARRLALTRGVNEAIHLLREASERFPEYKEELDKLIEEIEKIREEAGKKVAELIKEEEE
B17: traf2_out_20_38_2036 (protein)
chain: SMEEEEEEKLEEIIRVANEAYDAYEAEIAALKAAGKTVEEIAAIAKERVRELLSKVGLEEEAEILVEDIDLALSSPEAERLIARILARAEAKVKQKELNE
B18: traf2_out_20_38_2022 (protein)
chain: SEEEEEKKKLEELVKVANEAYDEYTARFAEWKAAGKTVEEIAEEVKERIRELLTAAGLEEEAEILIEEVDLALKSPEAERLLVRTLARAVALVHQKELQK
B19: traf2_out_13_95_1078 (protein)
chain: SAEANKKIMEIADEMLEKSLKILKELSKKVADNPEMKAAVEEAIHLAETQGINAAIHLLEKLSEANPEYKELLDEAIKKLKEIKEEAGKKVAEILKEEKE

Target: T1, TRAF2, Q12933
Assay: median log2 fold change of GCK-ALFA target abundance (FLAG IP / Myc IP barcode read proportion) (log2 ratio); each designed protein is fused to an ALFA-tag nanobody in HEK293 cells to bring the named protein to FLAG-tagged glucokinase (GCK); Myc marks an untargeted standard; higher = target protein stabilised (more abundant)
Conditions: target protein: 3xFLAG-MCP-GCK-ALFA reporter; HEK293 landing pad (RPLP)
Procedure, shortened: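 Binders fused to an ALFA nanobody were recombined as a library into HEK293 landing-pad cells, which were induced with 2 μg mL^−1 doxycycline and then transfected to express a FLAG-tagged target and a Myc-tagged standard. After 48 h, circular RNA barcodes recovered by anti-FLAG and anti-Myc immunoprecipitation of lysates were reverse transcribed, amplified and sequenced. Each binder's target abundance is the median log2 ratio of FLAG to Myc barcode read proportions, from barcodes present at ≥10^−7 in both replicates, binders carrying ≥3 barcodes per replicate, a 10^−6 pseudocount and pooled replicates.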
In the case of B1, the “median log2 fold change” value is reported as 0.0539.
For B2, the “median log2 fold change” value was -0.0674.
With B3 the “median log2 fold change” value was -0.892.
For B4, the “median log2 fold change” value was -0.0117.
With B5 the “median log2 fold change” value was 0.4.
With B6 the “median log2 fold change” value was 0.233.
In the case of B7, the “median log2 fold change” value is reported as -1.39.
For B8, the “median log2 fold change” value was 0.0951.
For B9, the “median log2 fold change” value was -1.3.
For B10, the “median log2 fold change” value was -0.996.
For B11, the “median log2 fold change” value was 0.0801.
With B12 the “median log2 fold change” value was -0.327.
For B13, the “median log2 fold change” value was -1.16.
With B14 the “median log2 fold change” value was -0.126.
B15 was tested, and the “median log2 fold change” value was -0.948.
B16 was tested, and the “median log2 fold change” value was -0.375.
In the case of B17, the “median log2 fold change” value is reported as -1.27.
In the case of B18, the “median log2 fold change” value is reported as -0.885.
B19 was tested, and the “median log2 fold change” value was 0.00315.
